Reference: PubChem BioAssay (NCI)
This is part of a sample that, as a whole, favours compounds with a hit. Of some 79,000 tested, about 15% had one in any assay. No stated cut-off is given here; in the data, active means growth inhibition above about 70%; inactive means the rest.

What was measured:
[1] = NCI Yeast Anticancer Drug Screen. Data for the rad50 strain (AID 155);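 further: 0% = growth of vehicle-only cultures of the same strain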; conditions: S. cerevisiae rad50 strain growth inhibition; at 50.0 µM; stronger effect = higher value
How it was run: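 Growth of the mutant yeast was measured after compound exposure and referenced to vehicle-treated cultures.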

[2] = NCI Yeast Anticancer Drug Screen. Data for the mec2-1 strain (AID 157); conditions: S. cerevisiae mec2-1 strain, at 50.0 µM, stronger effect = higher value
How it was run: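 Each compound was tested on mec2-1 yeast, a strain altered in DNA damage repair or cell cycle control. Growth inhibition is reported relative to vehicle.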

[3] = NCI Yeast Anticancer Drug Screen. Data for the sgs1 mgt1 strain (AID 161);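 further: 0% = growth of cultures given vehicle only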; conditions: S. cerevisiae sgs1 mgt1 strain, at 50.0 µM, stronger effect = higher value
How it was run: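 Genetically altered yeast, compound exposure, growth inhibition relative to vehicle.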

[4] = NCI Yeast Anticancer Drug Screen. Data for the cln2 rad14 strain (AID 165);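 further: 0% = growth equal to vehicle treated cultures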; conditions: S. cerevisiae cln2 rad14 strain, at 50.0 µM, stronger effect = higher value
How it was run: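 Test compounds were added to cln2 rad14 yeast cultures; inhibition of growth was then determined by comparison with vehicle treatment.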

[5] = NCI Yeast Anticancer Drug Screen. Data for the bub3 strain (AID 167); conditions: S. cerevisiae bub3 mutant strain, at 50.0 µM, stronger effect = higher value
How it was run: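 Whole-cell yeast assay. The mutant strain was incubated with compounds, and growth inhibition was determined by comparison with vehicle-treated cells.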

[6] = NCI Yeast Anticancer Drug Screen. Data for the mlh1 rad18 strain (AID 175); conditions: S. cerevisiae mlh1 rad18 strain growth inhibition; at 50.0 µM; stronger effect = higher value
How it was run: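 Inhibition values reflect reduced growth of mutant yeast versus vehicle-treated controls following compound exposure; the mutations affect DNA damage repair.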

Measured: growth inhibition

CSc1ccc([As](=O)(O)O)cc1
inactive: [1] 15.2% | [2] 4.45% | [3] 30.9% | [4] 24.3% | [5] -18.1% | [6] 46.5%

NC(C/C=C/P(=O)(O)O)C(=O)O (stereo unspecified)
inactive: [1] -20.4% | [2] -17.1% | [3] -14.8% | [4] 13.2% | [5] 19.9% | [6] -33%

CCN(CC)C1CCCCC1
inactive: [1] 19.8% | [2] 16.1% | [3] -0.9% | [4] -35.7% | [5] -0.9% | [6] 11.2%

Cc1ccc(S(=O)(=O)OC2CC3c4ccccc4C2c2cccc[n+]23)cc1 (stereo unspecified)
inactive: [1] 68% | [2] 7.5% | [3] 36.4% | [4] -18.4% | [5] 8.8% | [6] 12.1%

CC(C)c1cccc(C(C)C)c1NC(=O)/C(CC(=O)CC(c1ccccc1)c1c(O)c2ccccc2oc1=O)=N/O (stereo unspecified)
inactive: [1] -45.5% | [2] 4.85% | [3] 19.1% | [4] -32.1% | [5] -15.8% | [6] 18.3%

CN1CCC2(CC1)C(C#N)C(=O)NC(=O)C2C#N (stereo unspecified)
inactive: [1] 19.8% | [2] 3% | [3] 11.7% | [4] 22.9% | [5] 9.05% | [6] 7.75%

Cc1ccc(P(=O)(O)O)cc1
inactive: [1] -10.9% | [2] -15.9% | [3] 12.1% | [4] 2.6% | [5] -2.2% | [6] -14.8%

CN1[C@@H](CC(=O)c2ccccc2)CCC[C@H]1CC(=O)c1ccccc1
inactive: [1] 21.2% | [2] 5.4% | [3] 42.5% | [4] 37.3% | [5] 28.2% | [6] 1.25%

Cc1ccc(NC(=O)N(C)N=O)cc1
inactive: [1] -3.5% | [2] 5.5% | [3] -4.3% | [4] -11.3% | [5] -6.05% | [6] -4.45%

O=S(=O)(F)c1cccc(Cl)c1C[P+](c1ccccc1)(c1ccccc1)c1ccccc1
inactive: [1] 25.5% | [2] 3% | [3] 13.7% | [4] 12.7% | [5] 25.5% | [6] 41.4%

O=NC1C(=O)NC(=O)NC1=O
inactive: [1] 1.75% | [2] -5.85% | [3] 3.45% | [4] 14.7% | [5] 11.7% | [6] -3.65%

CC1=C(C)CN(CCc2c[nH]c3ccccc23)C(C#N)C1 (stereo unspecified)
inactive: [1] 0.6% | [2] 2.3% | [3] 3.95% | [4] 60.5% | [5] 11.9% | [6] 12.5%

CN1C2CCC1CC(O)(c1ccc(Cl)cc1)C2 (stereo unspecified)
inactive: [1] 26.1% | [2] 16.4% | [3] 16.6% | [4] 16.1% | [5] 30.4% | [6] 28.1%

O=C(O)c1cccc(Cl)c1
inactive: [1] 31.6% | [2] 6% | [3] 19.1% | [4] 10.9% | [5] 25.9% | [6] 8.2%

CN(C)C(=O)Sc1c(Cl)cc(Cl)cc1S(=O)(=O)F
inactive: [1] 43.1% | [2] 6.9% | [3] 56% | [4] 32.6% | [5] -3.2% | [6] 20.6%

O=[N+]([O-])c1ccc(N2CC2)c([N+](=O)[O-])c1
inactive: [1] 1.85% | [2] -1.95% | [3] 10.5% | [4] 20% | [5] -0.95% | [6] 5.45%

CCNCCc1ccc(N)cc1
inactive: [1] 5.05% | [2] -2.95% | [3] 0.8% | [4] -6.75% | [5] 1.85% | [6] -2.65%

CN(C)C1=C(N2CC2)C(=O)C(N(C)C)=C(N2CC2)C1=O
inactive: [1] 17.2% | [2] 9.9% | [3] 14.6% | [4] 9.3% | [5] 1% | [6] 23.7%

O=N[O-].[Co].[NH-]CC[NH-].[NH-]CC[NH-].[NH2-]
inactive: [1] 5.35% | [2] 7.5% | [3] -6.25% | [4] 4.95% | [5] 4.85% | [6] -2.4%

CC1CN1C(=O)NCCCCCCNC(=O)N1CC1C (stereo unspecified)
inactive: [1] -17.7% | [2] -0.2% | [3] -2.95% | [4] -38.7% | [5] -5.55% | [6] -28.6%

Cc1ccc(C(=O)Nc2ccc(CP(=O)(O)O)cc2)cc1NC(=O)Nc1cc(C(=O)Nc2ccc(CP(=O)(O)O)cc2)ccc1C
inactive: [1] 3.55% | [2] -10.6% | [3] -30.1% | [4] 11.9% | [5] -29.1% | [6] 7.45%

OCC1OC(n2nnc3cc(Cl)c(Cl)cc32)C(O)C1O (stereo unspecified)
inactive: [1] 7.3% | [2] -0.8% | [3] 5.85% | [4] 11.3% | [5] 18.8% | [6] 21.7%

O=C(COc1cccc(Cl)c1)Nc1cccc(NC(=O)c2ccc(S(=O)(=O)F)cc2)c1
inactive: [1] 2.75% | [2] 5.95% | [3] -6.85% | [4] -17.2% | [5] -5.75% | [6] 9.2%

COc1cccc(/C=N/[N-]C(=O)c2ccncc2)c1[O-].[Mn+2].[OH3+]
inactive: [1] 9.15% | [2] 12.5% | [3] 7.35% | [4] 9.95% | [5] 4.7% | [6] 20.6%

O=[N+]([O-])c1ccc2nc(-c3ccc(S(=O)(=O)F)cc3)cc(Cl)c2c1
inactive: [1] -19.1% | [2] 16.9% | [3] 4.45% | [4] -12.4% | [5] 13.3% | [6] -9.9%

CC1(C(=N)N)CCOC1=O (stereo unspecified)
inactive: [1] 4.4% | [2] 18.5% | [3] -10.8% | [4] 4.5% | [5] -1% | [6] 7.55%

O=S(=O)(C(Cl)Cl)C(Cl)(Cl)S(=O)(=O)C(Cl)Cl
inactive: [1] -11.4% | [2] -53% | [3] 5.8% | [4] -40.2% | [5] 5.1% | [6] 13.1%

CC(C)OP(=O)(OCCCO)C(Cl)Cl (stereo unspecified)
inactive: [1] 0.35% | [2] 17.1% | [3] 1.1% | [4] 2.55% | [5] 3.75% | [6] 0.75%

CC(=O)[C-](Br)C(C)=O.CC(=O)[C-](Br)C(C)=O.CC(=O)[C-](Br)C(C)=O.[Ru+3]
inactive: [1] 1.05% | [2] 1% | [3] -15.9% | [4] -15.1% | [5] 17.8% | [6] 14.5%

CCCCCCCCCCCCCC(=O)O.[Pb]
inactive: [1] -4.8% | [2] 7.35% | [3] -5.9% | [4] -0.65% | [5] -12.7% | [6] 5%

CC1(C)OP(=O)(c2ccccc2)C=C1Br (stereo unspecified)
inactive: [1] -39.9% | [2] -9.4% | [3] -23.4% | [4] -11.8% | [5] -2.75% | [6] -3.7%

COc1ccc2c(c1O)CN1CCc3cc4c(cc3C1C2)OCO4 (stereo unspecified)
inactive: [1] 40.5% | [2] 22.1% | [3] 28.6% | [4] 25.9% | [5] 43.2% | [6] 19.9%

CC(Br)C(N)=O (stereo unspecified)
inactive: [1] -14.4% | [2] -17.8% | [3] -14.1% | [4] -20.4% | [5] -4.9% | [6] -13.8%

OC(c1ccc2ccccc2n1)C1CCCCN1 (stereo unspecified)
inactive: [1] 14.2% | [2] -6.45% | [3] 7.05% | [4] -8.15% | [5] -1.7% | [6] 11.1%

CC(C)N=Cc1ccccc1O.CC(C)N=Cc1ccccc1O.[Ni]
inactive: [1] 51.3% | [2] 1.1% | [3] 48.6% | [4] -4.45% | [5] 7.05% | [6] 22.2%

Cc1ncc([N+](=O)[O-])n1C(C)C(=O)Nc1ccc(N(CCCl)CCCl)cc1 (stereo unspecified)
inactive: [1] -6.2% | [2] 10.3% | [3] 3.5% | [4] -2.3% | [5] -4.65% | [6] 13.2%
